Where “and” joins values, the source holds several entries; their conditions need not be identical. Identical values can stand only once. Unmarked numbers belong to inactive results. Calls of active or inactive are those of the source.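 Rule for the calls: active = compounds whose dose series gives a full or clear partial fitted curve of increased nuclear translocation; inconclusive = weak partial curve or effect only at the top dose; inactive = no dose-dependent translocation response.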
Biological target: Glucocorticoid receptor (Homo sapiens) (UniProt P04150)
Assay: GR-GFP Redistribution (AID 450)
Details: U2OS GR-GFP nuclear translocation, laser cytometry, 2 h
Description: NIH Molecular Libraries Screening Centers Network [MLSCN]
NIH Chemical Genomics Center [NCGC]
The glucocorticoid receptor (GR) Redistribution assay (BioImage) enables the visualization of GR cytoplasmic to nuclear translocation by the use of a GR-GFP fusion. GR is normally cytosolic, however ligands such as dexamethasone, cause nuclear translocation where the protein binds to response elements and interacts with various co-factors to modulate transcription. Because both functional agonists and antagonists can induce nuclear translocation, this assay can detect ligands regardless of their effects on gene expression. GR-GFP expressing U20S cells were used here. Dexamethasone was the positive control for translocation and data normalization. Detection of nuclear translocation was performed in 1536-well plates using the Acumen laser scanning plate cytometer (TTP LabTech). Validation of this assay and a detailed protocol have been described.
NCGC Assay Protocol Summary:
GR-GFP U2OS cells were maintained in DMEM with Glutamax and high glucose, 1% v/v penicillin-streptomycin, and 0.5 mg/mL Geneticin. For cell culture, 10% […] fetal bovine serum (FBS) was used (Invitrogen #26140-079). For cell plating 10% dextran, charcoal-stripped FBS (Hyclone SH30068.03) was used. U2OS cells were trypsin treated, suspended in medium, and passed through a 40 um basket filter. The cells were seeded at 600 cells/5 uL/well into clear-bottom black sided 1536-well plates and incubated for approximately 20 hrs, 37degC, 5%, CO2 in a tissue culture incubator. Twenty-three nL of compound was delivered by pin tool and the plates were incubated as above for 2 hrs. The compounds were tested as a 7-point titration ranging from 46 uM to 0.6 nM. The cells were fixed using the Kalypsys Washer/Dispenser station. The fixing protocol involved aspiration of the cell media, addition of 6 uL/well of PBS, aspiration of PBS, addition of 5uL/well of 100% methanol, aspiration of methanol, and addition of 3 uL/well PBS with 1.5 uM propidium iodide (PI). The plates were read by the Acumen Explorer using a 1 x 8 um scan of the whole well area. PI fluorescence triggered the collection of PI and GFP signals. A nuclei population was defined by a 10 to 100 um width and depth filter that eliminated small and large fluorescent particles. Two subpopulations of nuclei were then defined by peak intensity of GFP fluorescence to obtain translocated and untranslocated objects. The number of translocated objects was used for data normalization.
Keywords: NIH Roadmap, MLSCN, MLI, MLSMR, sOGT, qHTS, NCGC
Potency is the fitted concentration of half-maximal effect.

Sequence of Glucocorticoid receptor (Homo sapiens) (P04150 whole entry, looked up): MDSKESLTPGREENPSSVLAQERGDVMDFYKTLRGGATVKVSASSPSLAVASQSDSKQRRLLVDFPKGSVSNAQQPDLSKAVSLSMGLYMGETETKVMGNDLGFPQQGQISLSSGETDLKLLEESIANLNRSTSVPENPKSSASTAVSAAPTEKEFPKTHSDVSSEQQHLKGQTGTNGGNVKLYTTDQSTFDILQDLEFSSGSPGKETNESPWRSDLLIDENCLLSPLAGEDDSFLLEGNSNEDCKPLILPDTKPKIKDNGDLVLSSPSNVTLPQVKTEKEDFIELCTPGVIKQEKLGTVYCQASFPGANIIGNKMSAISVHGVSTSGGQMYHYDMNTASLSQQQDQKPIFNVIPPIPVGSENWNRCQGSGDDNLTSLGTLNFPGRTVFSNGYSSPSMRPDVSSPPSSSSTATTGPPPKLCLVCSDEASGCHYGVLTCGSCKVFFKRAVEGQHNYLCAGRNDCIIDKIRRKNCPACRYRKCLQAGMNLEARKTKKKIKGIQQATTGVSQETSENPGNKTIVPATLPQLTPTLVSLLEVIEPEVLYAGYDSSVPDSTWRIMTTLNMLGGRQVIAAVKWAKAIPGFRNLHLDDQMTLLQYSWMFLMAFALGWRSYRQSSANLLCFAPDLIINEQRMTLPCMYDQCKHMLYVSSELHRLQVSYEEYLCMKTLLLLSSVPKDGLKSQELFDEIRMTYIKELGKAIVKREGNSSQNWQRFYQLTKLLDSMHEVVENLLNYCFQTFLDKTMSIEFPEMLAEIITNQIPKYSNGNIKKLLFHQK

| Compound | Potency |
| --- | --- |
| CCOC(=O)C1=C(O)C(=O)N(Cc2ccccc2)C1 | > 46 µM |
| Nc1ccc(S(N)(=O)=O)cc1 | > 20.6 µM |
| Oc1ccc(OCc2ccccc2)cc1 | > 20.6 µM |
| O=c1cc(N2CCOCC2)oc2c(-c3ccccc3)cccc12 | > 46 µM |
| Cc1cccc(C#Cc2ccccc2)n1 | > 46 µM |
| NC(=NCc1ccccc1)NC(=O)c1nc(Cl)c(N)nc1N | > 46 µM and > 20.6 µM |
| CCCOc1ccc2nc(NC(=O)OC)[nH]c2c1 | > 20.6 µM |
| Nc1nc(Cl)nc2c1ncn2[C@H]1C[C@H](O)[C@@H](CO)O1 | > 20.6 µM |
| CN(C)CCCC1(c2ccc(F)cc2)OCc2cc(C#N)ccc21 (stereo not given) | > 20.6 µM |
| O=C1NC(=O)C(c2ccccc2[N+](=O)[O-])=C1Nc1ccc(O)c(Cl)c1 | > 46 µM |
| Cc1cc(C2CCCCC2)n(O)c(=O)c1 | > 20.6 µM |
| NNc1nncc2ccccc12 | > 46 µM and > 20.6 µM |
| CC1(C)C(=O)N(CCN2CCC(C(=O)c3ccc(F)cc3)CC2)c2ccccc21 | > 46 µM |
| Cc1cccc(CN2CCN(C(c3ccccc3)c3ccc(Cl)cc3)CC2)c1 (stereo not given) | > 20.6 µM |
| O=C(CCc1ccc(O)cc1)c1c(O)cc(O)cc1O | > 46 µM |
| CCCCN(CCCC)CCC(O)c1cc2c(Cl)cc(Cl)cc2c2cc(C(F)(F)F)ccc12 (stereo not given) | > 20.6 µM |
| c1ccc2[nH]c(-c3cscn3)nc2c1 | > 20.6 µM |
| CC(C)Oc1ccc2c(=O)c(-c3ccccc3)coc2c1 | > 20.6 µM |
| Oc1ccc(-c2nc(-c3ccc(F)cc3)c(-c3ccncc3)[nH]2)cc1 | > 46 µM |
| CCN(CC)CCOc1ccc(Cc2ccccc2)cc1 | > 46 µM |

| Compound | Potency |
| --- | --- |
| Cc1c(OCC(F)(F)F)ccnc1CS(=O)c1nc2ccccc2[nH]1 (stereo not given) | > 46 µM and > 20.6 µM |
| O=c1c(O)c(-c2ccc(O)cc2O)oc2cc(O)cc(O)c12 | > 46 µM and > 20.6 µM |
| COc1c2occc2cc2ccc(=O)oc12 | > 20.6 µM |
| Nc1cc(C(Cl)=C(Cl)Cl)c(S(N)(=O)=O)cc1S(N)(=O)=O | > 20.6 µM |
| CCC1=C(C)CN(C(=O)NCCc2ccc(S(=O)(=O)NC(=O)NC3CCC(C)CC3)cc2)C1=O (stereo not given) | > 20.6 µM |
| O=C(NCCO[N+](=O)[O-])c1cccnc1 | > 46 µM |
| NCCCCNCCCN | > 46 µM |
| CCN(CC)C(=S)SSC(=S)N(CC)CC | > 46 µM and > 20.6 µM |
| C[C@H](Cc1ccc(O)c(O)c1)[C@@H](C)Cc1ccc(O)c(O)c1 | > 46 µM |
| O=C(O)c1cccnc1Nc1cccc(C(F)(F)F)c1 | > 46 µM and > 20.6 µM |
| O=c1c(O)c(-c2cc(O)c(O)c(O)c2)oc2cc(O)cc(O)c12 | > 46 µM and > 20.6 µM |
| COc1cc2nc(N3CCN(C(=O)C4CCCO4)CC3)nc(N)c2cc1OC (stereo not given) | > 20.6 µM |
| Cc1cc(O)c2c(c1)C(=O)c1cc(O)cc(O)c1C2=O | > 46 µM |
| CCOc1cc(CC(=O)N[C@@H](CC(C)C)c2ccccc2N2CCCCC2)ccc1C(=O)O | 2.1 µM (active) |
| CC(C)c1ccc2c(c1)c(SC(C)(C)C)c(CC(C)(C)C(=O)O)n2Cc1ccc(Cl)cc1 | > 46 µM |
| COc1cc(OC)c(C(=O)CCCN2CCCC2)c(OC)c1 | > 20.6 µM |
| CC(C)(S)[C@@H](N)C(=O)O | > 20.6 µM |
| CN1C(C(=O)Nc2ccccn2)=C(O)c2sccc2S1(=O)=O | > 20.6 µM |
| O=c1ccc2ccc(O)c(O)c2o1 | > 46 µM |
| CCc1nc(N)nc(N)c1-c1ccc(Cl)cc1 | > 20.6 µM |

From PubChem BioAssay (NCATS)
